Source: PubChem BioAssay AID588405 (Sanford-Burnham Center for Chemical Genomics, 2011)
In all, about 360,000 compounds went through this assay and about 6,200 (1.7%) were called active.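 How the source made its calls: active means inhibition of at least 50% at 20 µM; inactive means the rest.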 For the sample, actives were picked, then their nearest neighbours and some compounds at random.

Assay: inhibition of PEG-3 promoter activity – cell-based, HeLa, luciferase luminescence, primary screen (AID 588405)
Settings: HeLa PEG-Prom luciferase reporter, overnight, at 20 µM, active compounds read high

inhibition, inactive:
CCCNC(=O)C1(C)CCN1C(=O)C1(c2ccccc2)CC1 (configuration not stated) 8.72%
CCOC(=O)C1(CCOc2ccccc2)CCN(Cc2ccc(C#CCCO)cc2)CC1 15.7%
Cc1ccccc1NC(=O)Cc1nc(COC(=O)c2ccc(C(F)(F)F)cc2)cs1 -7.19%
CC1(C(=O)NS(=O)(=O)Cc2cccc(Cl)c2)CCN1C(=O)Cc1ccc(Cl)cc1Cl (configuration not stated) -1.37%
CCCOc1ccc(F)cc1-c1cc(C(=O)Nc2ccc(F)cc2)[nH]n1 -8.32%
CC(=O)c1cccc(-c2cnc3c(NC=O)cc(-c4ccccc4Oc4ccccc4)cn23)c1 0.73%
Cc1ccc2sc(N(CCN(C)C)C(=O)/C=C/c3cccs3)nc2c1C 19.8%
CCOC(=O)c1c(C)oc2cc(Sc3ccccc3)c(O)c(O)c12 -89%
CCc1ccc(OC2(C)CCN(CCOc3ccc(C)cc3)C2)cc1 (configuration not stated) 15.4%
O=C(/C=C/c1ccc(F)cc1)NC(=S)NNC(=O)c1cccnc1 8.82%
CN1OC[C@@H]2CN(C(=O)c3cccnc3)[C@H](c3ccc(N4CCCCC4)cc3)C[C@@H]21 -11.6%
Cc1ccc(C(O)c2ncc(-c3ccccc3F)[nH]2)cc1F (configuration not stated) -67.5%
CCOc1ccc(N(CC(=O)NCC2CCCO2)S(=O)(=O)c2ccc(C)cc2)cc1 (configuration not stated) 14.4%
Cc1ccccc1CN1C(=O)c2ccccc2Sc2ccc(C(=O)NCCCN3CCOCC3)cc21 26.3%
CC1=C(C(=O)N(C(C)C)C(C)C)CC(CC(=O)NCC2CCCCC2)C(=O)N1Cc1ccccc1 (configuration not stated) 11.2%
COc1cccc(CNc2nc3cc(-c4csc5ccccc45)sc3c(=O)n2C)c1 -0.35%
O=S1(=O)CC(N2CCC(Cc3ccccc3)CC2)CN1Cc1ccccc1 (configuration not stated) -15.6%
Clc1ccc(-c2cc(-c3ccccn3)on2)c(Cl)c1 -90.8%
CCc1nc2c(OCCOc3ccccc3)cccn2c1N(C=O)Cc1ccc(OC)cc1 6.15%
O=C(NCCN1CCOCC1)/C(=C/c1ccc(F)cc1)NC(=O)c1ccccc1 -17.8%
O=C(O)CC1S/C(=N\N=C/c2ccccc2O)N(c2ccc(O)cc2)C1=O (configuration not stated) -0.29%
CN1CCC(OC(=O)COc2ccc(Cl)cc2Cl)CC1 3.36%
CCOC(=O)N1CCN(C(=O)c2n[nH]c(=O)c3ccccc23)CC1 6.99%
O=C(C=CC(=O)Nc1ccc(F)cc1F)Nc1ccc(F)cc1F 14.9%
COc1cccc(CN2CCC(C(=O)NC(c3ccc4c(c3)OCO4)c3ccccn3)CC2)c1 (configuration not stated) -0.88%
COc1cncc(-c2cnc3sc(NCCc4ccccn4)nn23)c1 37.3%
O=C(Nc1ccccc1C(=O)NCC1CCCO1)c1ccccc1F (configuration not stated) 6%
Cc1cc(C)cc(NS(=O)(=O)Cc2ccccc2)c1 -13.5%
Cc1cc(Cl)nc(NC(=O)Nc2cccc(Cl)c2)n1 -174%
CC(=O)N(CN1C(=O)C2CC=CCC2C1=O)c1cccc(Cl)c1 (configuration not stated) 12%
N/C(=N\OC(=O)c1ccc([N+](=O)[O-])cc1)c1ccccn1 5.67%
CCNC(=O)C1(C)CCCN1C(=O)c1ccc(N(C)C)cc1 (configuration not stated) -3.48%
CN(Cc1ccccc1)C(=O)c1cccc(C(=O)N(C)Cc2ccccc2)c1 8.74%
CCn1c(=S)[nH]c2sc3c(c2c1=O)CCCCC3 -19.3%
COc1ccc(/C(C)=N/N2CCOCC2)c(O)c1 -9.18%
Cc1ccccc1S(=O)(=O)NC(=O)C1(C)CCN1C(=O)Cc1ccc(Cl)cc1Cl (configuration not stated) 3.83%
O=C(CNC(=O)Cc1ccccc1)N=Nc1c(O)[nH]c2ccc(Br)cc12 -7.31%
CC(C)[C@H](NC(=O)N1CC(=O)Nc2ccccc21)C(=O)N[C@@H](Cc1c[nH]c2ccccc12)C(=O)O 14.7%
CCCN(c1ccc(C)cc1)c1nc(=O)c2cccnc2s1 8.6%
CC(=O)Nc1ccc(Nc2c([N+](=O)[O-])cc(S(C)(=O)=O)cc2[N+](=O)[O-])cc1 3.04%
CC1(C(=O)NS(=O)(=O)c2ccccc2)CCN1C(=O)C/C=C/c1ccccc1 (configuration not stated) -9.64%
Cc1c(NS(=O)(=O)c2cccc(C(=O)Nc3ccc(SC(F)F)cc3)c2)c(=O)n(-c2ccccc2)n1C 34.6%
CN(Cc1cccs1)C(=O)CN1C(=O)c2ccccc2S1(=O)=O -42.7%
COc1ccc(C(c2nnnn2C2CCCC2)N2CCN(C/C=C/c3ccccc3)CC2)cc1 (configuration not stated) -2%
CC(=O)Nc1cccc(Nc2ccc(C#N)cc2)c1 -24.3%

inhibition, active:
COc1cccc2sc(N(CCCN(C)C)C(=O)CCS(=O)(=O)c3ccccc3)nc12 96.4%
COc1cc(SC)ccc1C(=O)Nc1nc(C)cs1 99.9%
CC(C)n1cnc2c(Nc3cccc(Cl)c3)nc(N(CCO)CCCO)nc21 96.1%
CN(C)C(=O)c1cccc(-c2cnc3sc(NCc4ccc5c(c4)OCO5)nn23)c1 50.3%
NS(=O)(=O)c1ccc(N=Nc2c(O)[nH]c3ccc(Br)cc23)cc1 98.7%
COc1ccc2[nH]c(=O)c(CN(Cc3cccnc3)S(=O)(=O)c3ccccc3F)cc2c1 59.6%
CN(C)CCNC(=O)c1ccc(-c2cn3c(-c4ccc(Oc5ccccc5)cc4)cnc3cn2)cc1 99.7%
COc1ccc(-c2cc(C(F)(F)F)nc(S(C)(=O)=O)n2)cc1OC 104%
Cc1ccc(OCC(=O)c2cc(C)n(Cc3ccco3)c2C)c([N+](=O)[O-])n1 55.6%
COC(=O)Cc1[nH]n(-c2nc3ccccc3s2)c(=O)c1C(C)=Nc1ccc(OC)cc1 89.1%
COc1ccc(Nc2ncnc3ccc(Br)cc23)c(OC)c1 88.1%
CCOc1cc2[nH]c(=S)n(Cc3ccc(C(=O)N4CCN(C)CC4)cc3)c(=O)c2cc1OCC 105%
